The campaign covered roughly 360,000 compounds. About 11,000 (3.1%) were called active. Roughly 2% stayed inconclusive and do not appear here. Shown is part of a subset that was picked to be rich in actives. Unmarked numbers belong to inactive results. Cut-off read from the data, not from the text of the source: active = fluorescence intensity above about 16000; inconclusive = no clear call, values can overlap the other calls; inactive = below that.
Experiment: compound fluorescence in toxin protease inhibitor counterscreen, primary screen, artefact control for toxin protease inhibitor project, biochemical, multiplex microsphere, HTS (AID 624483)
Conditions: compound autofluorescence counterscreen, microsphere flow cytometry; active compounds read high

Row | Structure (SMILES) | fluorescence intensity
1 | Cc1ccc(C(NC(=O)C2CCN(CCOc3ccc(Cl)cc3Cl)CC2)c2ccccn2)cc1 (stereo not drawn) | 3690
2 | CCOC(=O)C1CCCN(C(=O)c2cccc3ccccc23)CC1 (stereo not drawn) | 3960
3 | CC1(C(=O)NCc2cccc3ccccc23)CCN1Cc1ccc(-c2ccccc2)o1 (stereo not drawn) | 3560
4 | CNC(=O)c1nnc(Cc2ccc(Cl)cc2)o1 | 4900
5 | CC(C)(C(=O)N1CCC1(C)C(=O)NS(=O)(=O)c1ccc(Br)cc1)c1ccccc1 (stereo not drawn) | 3370
6 | O=C(CSC1=Nc2ccccc2C2=NC(c3ccccc3)C(=O)N12)NCC1CCCO1 (stereo not drawn) | 2380
7 | C=CCn1c(COc2cccc3cccnc23)nnc1SCC(=O)OC | 21200 (active)
8 | C=CCc1cccc2cc(C(=O)OCC)c(=O)oc12 | 2480
9 | CCOc1ccc(C(=O)NC2CCN(CC(=O)NCc3cccs3)CC2)cc1 | 4320
10 | Cc1ccc(-c2noc(CC(c3ccccc3)c3ccccc3)n2)cc1 | 4240
11 | CCOC(=O)c1cc(-c2nnc(-c3cc(OC)c(OC)c(OC)c3)o2)c(C)nc1C | 3800
12 | CCC(CC)C(=O)Nc1cccc(C(=O)N2CCCC2)c1 | 9330
13 | CCCCNc1nc2c(c(=O)[nH]c(=O)n2C)n1CCOc1ccccc1 | 20600 (active)
14 | CC1COC2C(O1)N(S(C)(=O)=O)CCN2S(C)(=O)=O (stereo not drawn) | 25700 (active)
15 | CCN(CC)C(=O)C1CCCN(Cc2cccc(Cl)c2)C1 (stereo not drawn) | 2940
16 | CC1=C(C(=O)N(C(C)C)C(C)C)CC(CC(=O)NCC2CCCCC2)C(=O)N1Cc1ccccc1 (stereo not drawn) | 5490
17 | O=C1NC[C@H](Cc2ccc(O)cc2)N(C[C@@H]2CCCN2C[C@H](Cc2ccccc2)N2C[C@H](Cc3ccccc3)N(CC3CCCCC3)C(=O)C2=O)C1=O | 7010
18 | CCn1c(CC(=O)Nc2ccccc2)nnc1SCC(=O)N1CCOCC1 | 6500
19 | O=C(Nc1ccc(N2CCN(C(=O)C3CC3)CC2)cc1)c1cccs1 | 2520
20 | COc1cc(NC(=O)C2CC(c3ccccc3O)=NO2)c(OC)cc1Cl (stereo not drawn) | 3150
21 | S=c1[nH]nc(CSCc2ccc(Cl)cc2Cl)n1-c1ccccc1 | 22300 (active)
22 | CCOC(=O)c1c(C)c(C(=O)NCCc2ccc(S(N)(=O)=O)cc2)c(C)n1CC | 22600 (active)
23 | O=c1c2ccccc2nc(-c2ccccc2)n1-c1ccccn1 | 4770
24 | N#C/C=C\Oc1ccc(Cl)cc1N | 23100 (active)
25 | COc1ccc(S(=O)(=O)NC(=O)C2(C)CCN2C(=O)c2ccccc2CCc2ccccc2)cc1 (stereo not drawn) | 3970
26 | CC(C)OC(=O)CN1C(=O)C(=O)c2ccccc21 | 22400 (active)
27 | COCCCn1cc(CN2CC(N(C)C)CS2(=O)=O)nn1 (stereo not drawn) | 4380
28 | CCCS(=O)(=O)NC(=O)C1(C)CCCN(C(=O)c2cc(C)on2)C1 (stereo not drawn) | 3970
